Values joined by “and” are separate entries in the source; they are usually repeats but may differ in a detail not shown here. Equal values may be shown once. Out of some 310,000 compounds screened, about 11,000 (3.5%) were called active. About 4% were inconclusive and are not listed. Only a selection was taken, and actives are over-represented in it overall. A number with no mark means an inactive call. Calls come from the whole dose curve; as a rule, active = well fitted inhibition curve with a large enough effect; inconclusive = small, poorly fitted or top-dose-only effect, or another doubt; inactive = no such curve, though single readings can be large or run the other way.
The compounds below were run against 4'-phosphopantetheinyl transferase ffp (Bacillus subtilis) (UniProt Q9F4F7) (assay: qHTS Assay for Inhibitors of Bacillus subtilis Sfp phosphopantetheinyl transferase (PPTase)). Settings: Biochemical Sfp PPTase activity.
Procedure, shortened: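 Compounds were incubated with enzyme (final 15 nM) for 15 min at room temperature before substrate addition started the reaction. Fluorescence at 525 nm excitation, 598 nm emission was recorded immediately and after 30 minutes.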
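Note: the enzyme is Sfp with the accession as filed and its product quenches rhodamine fluorescence.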
Potency is the fitted concentration of half-maximal effect.
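Throughout, for largest response in the series, negative = inhibition: 0% = enzyme reaction without inhibitor and -100% = no enzyme wells.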

SMILES | largest response in the series, negative = inhibition | Potency
O=C(NCc1ccccc1)C(c1cccnc1)N(C(=O)c1csnn1)c1ccc(F)cc1 (centres undefined) | 19.5% | 
Cc1nn2c(=O)cc(COC(=O)c3ccc(NC(=O)C(C)(C)C)cc3)nc2s1 | 18.9% | 
COC(=O)C(C(=O)OC)[C@@H]1CCCC(=O)C1 | -0.107% | 
COc1ccc(N2C(=O)CC(SC(C)C)C2=O)cc1 (centres undefined) | 7.97% | 
CCOC(=O)N1CCN(C(=O)C2CCN(c3ncnc4c3sc3cccc(F)c34)CC2)CC1 | -3.49% | 
COc1ccc(S(=O)(=O)N2CCN(C)CC2)c(C)c1 | 13.7% | 
Cc1cc(=O)oc2c1ccc1ccccc12 | 3.98% | 
Cc1ccc(-c2cc(C(=O)N/N=C/C=C/c3ccco3)c3ccccc3n2)cc1C |  | 28.2 µM (active)
CCN(CC)c1ccc(/C=N/Nc2nc(C)cc(=O)[nH]2)cc1 | -16.8% | 
O=C(c1cc2ccccc2o1)N1CCN(Cc2ccccc2)CC1 | 8.96% and -10.3% | 
COC(=O)CC1=NN(c2nc(C)cc(C)n2)C(=O)C1 |  | 50.1 µM (active)
O=C(N/N=C/c1ccc2c(c1)OCO2)C(=O)N1CCCC1 | 24.9% | 
NC(=O)C1CCCN(CC(=O)N2CCN(c3ccccc3)CC2)C1 (centres undefined) | 19% | 
Cc1cccc(-n2c(N)c(C(=O)N3CCN(C)CC3)sc2=S)c1 |  | 3.55 µM (active)
COC(=O)C1=CN(Cc2ccc(OC)cc2)C=C(C(=O)OC)C1c1ccc(O)c(OC)c1 | -3.15% | 
COc1cccc(/C=C2\C=C(c3ccc(C)cc3)OC2=O)c1OC(C)=O | -6.33% | 
CC(C)CCN1NC2(CCC(C)CC2)NC1=S (centres undefined) |  | 79.4 µM (active)
O=C(NCC(=O)N1CCN(c2ccccc2O)CC1)c1ccc2ccccc2c1 | 2.02% | 
O=C(Nc1ccnn1C1CCN(Cc2cccc(OCCO)c2)CC1)C1CCCC1 | -0.971% | 
Cn1cnc2c1c(=O)n(Cc1ccccc1C#N)c(=O)n2C | 4.28% | 

SMILES | largest response in the series, negative = inhibition | Potency
CCN1CCN(C(=O)C2CCN(S(=O)(=O)c3cc(Cl)ccc3Cl)CC2)CC1 | 7.6% | 
Cc1nnc(N/N=C/C2CC=CCC2)[nH]c1=O (centres undefined) |  | 79.4 µM (active)
COCCOC(=O)c1sc(=S)n(CCOC)c1N |  | 25.1 µM (active)
Cc1cc(NS(=O)(=O)c2ccc(NC(=O)C(C)Oc3cccc(C)c3C)cc2)nc(C)n1 (centres undefined) | 8.85% | 
CC(=O)N1CCN(c2ccc(NCc3ccc(C(C)C)cc3)cc2)CC1 |  | 50.1 µM (active)
O=C(Nc1ccc(S(=O)(=O)NCC2CCCO2)cc1)c1ccc(F)cc1 (centres undefined) | 10.5% | 
CCn1c(SCC(=O)c2ccc3ccccc3c2)nnc1-c1cccs1 | -21.9% | 
Cc1ccc(C(=O)O/N=C(\N)c2ccccn2)cc1Cl | 2.02% | 
CCOC(=O)CSc1nc(C)c(Oc2ccc(Cl)cc2Cl)c(=O)[nH]1 | 11.2% | 
CCOc1ccc(CCNC(=O)Nc2ccccc2)cc1OCC | 11.9% | 
CC(=O)c1sc(NC(=O)C2=NN(c3ccccc3)C(=O)CC2)nc1C |  | 79.4 µM (active)
CN(CCc1ccccn1)C1CCCN(S(=O)(=O)c2ccccc2Cl)C1 (centres undefined) | 8.81% | 
Cc1ccnc(SCC(N)=O)n1 | 7.56% | 
COc1cccc(C2/C(=C(/O)c3ccc(F)cc3)C(=O)C(=O)N2CCN(C)C)c1 (centres undefined) | -8.12% | 
Cc1ccc(NC2CCCN(C(=O)CCc3cn[nH]c3)C2)cc1C (centres undefined) | 7.06% | 
Cc1ccc(CNC(=O)Cn2cnc(S(=O)(=O)N3CCCCC3)c2)o1 | 14.3% | 
Nc1scc[n+]1Cc1cccc2cccnc12 | 17.3% | 
Cc1ccccc1NC(=S)NC(=O)Cc1ccc(Cl)cc1 | 1.33% | 
Oc1ccc(Br)cc1/C=N/Nc1ccccn1 | 5.24% | 
O=S(=O)(c1ccc(Cl)cc1)c1nc(-c2ccco2)oc1N1CCCCC1 | -3.63% | 

SMILES | largest response in the series, negative = inhibition | Potency
CCN(CC)c1ccc(/C=N/Nc2nc(C)cc(C)n2)c(O)c1 | -14.7% | 
Cc1ccc(N2C(=O)C3CC3C2=O)cc1 (centres undefined) | 15.7% | 
Cc1c(CC(=O)NCC(=O)NCC(=O)O)c(=O)oc2cc3oc4c(c3cc12)CCCC4 | -20.1% | 
CCOC(=O)c1cc(Sc2ccccc2N)cc(C(=O)OCC)n1 | 2.06% | 
CCN1/C(=C/c2ccc3ccc(C)cc3[n+]2CC)Sc2ccccc21 | -8.02% | 
O=C(Nc1ccccc1N1CCOCC1)c1ccc(OCc2cscn2)cc1 | -1.59% | 
Cn1nc(-c2ccccc2)c2cc([N+](=O)[O-])ccc21 | 15.4% | 
COc1ccc(C(=O)O/N=C(\N)c2ccccn2)cc1[N+](=O)[O-] | 9.71% | 
Cc1cc(NC(=O)CCN2CCN(Cc3ccccc3)CC2)ccc1Br | -5.6% | 
CCOc1ccc(N(CC(=O)NCC2CCCO2)S(=O)(=O)c2ccc(C)cc2)cc1 (centres undefined) | 9.58% | 
Cc1cc(C)nc(S/C=C/C(=O)c2ccccc2)n1 |  | 20 µM (active)
CC1=NOC(=O)/C1=C\c1ccccc1 | -4.08% | 
COc1ccccc1CN1CCN(Cc2cc(OC)c(OC)cc2OC)CC1 |  | 79.4 µM (active)
O=S(=O)(NCCNS(=O)(=O)c1ccccc1)c1ccccc1 | 14.7% | 
CC(C)[C@H](NC(=O)N1CCn2c1nc1ccccc12)C(=O)NCc1ccc2c(c1)OCO2 | 20.1% | 
O=C(COC(=O)CCC(=O)c1cccs1)NCc1ccco1 |  | 35.5 µM (active)
COc1ccc2c(c1)CC[C@@H]1[C@@H]2CC[C@]2(C)C(=O)CC[C@@H]12 |  | 50.1 µM (active)
O=C(NCC1CC1)C1(C(F)(F)F)C/C(=C\CCO)CCCO1 (centres undefined) | 1.74% | 
COc1ccc(N2CCN(S(=O)(=O)CCNC(=O)C34CC5CC(CC(C5)C3)C4)CC2)cc1 | 2.52% | 

Reference: PubChem BioAssay AID1490 (National Center for Advancing Translational Sciences (NCATS), 2009)
